# High-throughput results: PubChem, several laboratories
# A selection: hits, their analogues and other compounds. The true share with any hit is near 3.4%.
# Mcl1 Noxa PPI: Mcl-1/Noxa binding inhibitors, primary screen, biochemical, TR-FRET, 1536-well; Induced myeloid leukemia cell differentiation protein Mcl-1 (Homo sapiens), Q07820; TR-FRET Mcl-1/Noxa peptide binding, 2 h; inhibition, % at 21.7 µM; 220,000 compounds, 1.5% hits;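 active means compounds that cut the protein-peptide binding signal by more than 50% relative to plate controls in a single-dose test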;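 further: His-tagged Mcl-1 with rhodamine Noxa BH3 peptide and terbium anti-His antibody; 0% = Mcl-1 plus Noxa peptide wells and 100% = peptide-only wells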
# Mcl1-Bid inh: Mcl-1/Bid binding inhibitors, primary screen, biochemical, TR-FRET, 1536-well | Induced myeloid leukemia cell differentiation protein Mcl-1 (Homo sapiens), Q07820 | TR-FRET Mcl-1/Bid-Dy647 peptide binding | 220,000 compounds, 0.97% hits | AID 1021, 2008 | inhibition, % at 21.7 µM;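 active means compounds that cut the binding signal by more than half at the single screening dose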;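 further: His-tagged Mcl-1 with europium anti-His antibody binding Bid BH3 peptide; 0% = Mcl-1 plus peptide wells and 100% = peptide-only wells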
# Bim-Mcl-1: inhibitors of Bim peptide binding to Mcl-1, primary screen, biochemical, bead-based flow cytometry, multiplex; inhibition, % at 10 µM; Bim peptide-Mcl-1 binding; AID 1009, 2008; Induced myeloid leukemia cell differentiation protein Mcl-1 (Homo sapiens), Q07820; 190,000 compounds, 0.1% hits; in the data active means inhibition above about 40%;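 further: 0% = no compound tracer wells and 100% = peptide blocker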
# 14-3-3 Bad inh: inhibitors of 14-3-3 zeta/Bad binding, primary screen, biochemical, TR-FRET, bovine 14-3-3 zeta; 14-3-3 protein zeta/delta (Bos taurus), P63103; TR-FRET 14-3-3zeta/Dy647-pBad peptide displacement, 1 h; inhibition, % at 21.7 µM; 220,000 compounds, 0.71% hits;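 active means inhibition above about 70%, limit read from the data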;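 further: 0% = full 14-3-3 plus peptide FRET controls and 100% = background without 14-3-3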
# Target sequence (P63103 whole entry, looked up): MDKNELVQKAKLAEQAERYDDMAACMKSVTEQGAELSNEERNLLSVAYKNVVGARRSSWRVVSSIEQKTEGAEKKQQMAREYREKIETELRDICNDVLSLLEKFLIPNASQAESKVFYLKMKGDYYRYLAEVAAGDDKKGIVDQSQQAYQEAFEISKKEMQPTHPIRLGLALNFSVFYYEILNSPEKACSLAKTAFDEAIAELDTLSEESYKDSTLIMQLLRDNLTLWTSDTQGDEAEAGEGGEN
# p47phox inh: p47phox/p22phox peptide binding inhibitors, primary screen, biochemical, uHTS, NADPH oxidase regulatory subunit. Neutrophil cytosol factor 1 (Homo sapiens), P14598. 220,000 compounds, 0.53% hits. fluorescence polarization, 2 h. inhibition, % at 24.7 µM;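 active means inhibition above about 30%, limit read from the data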;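 further: 0% = p47phox with labelled peptide and 100% = labelled peptide alone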
# Calpain2 inh: inhibitors of pig calpain II, primary screen, biochemical, fluorogenic peptide substrate, 1536-well | purified calpain II, 30 min | inhibition, % at 16 µM | AID 1236, 2008 | 220,000 compounds, 0.37% hits;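 active means inhibition above about 50%, limit read from the data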
# Numbers without * were called inactive; · = no result shown; [ ] = remark or other dose.
SMILES,Mcl1 Noxa PPI,Mcl1-Bid inh,Bim-Mcl-1,14-3-3 Bad inh,p47phox inh,Calpain2 inh
Cc1sc(NC(=O)c2cc(-c3ccc(Cl)cc3)nc3ccccc23)c(C(N)=O)c1C,77*,77*,1,79*,-41,-50
C=CCn1c(SCC(=O)N2CCc3ccccc3C2)nc2sc(C)cc2c1=O,21,-18,0,10,-5,40
Cc1cc(C)c(NC(=O)COC(=O)Cc2ccsc2)c(C)c1,-6,-7,5,-6,6,62*
CS(=O)(=O)N1CCC(C(=O)N2CCN(c3ccc(F)cc3)CC2)CC1,14,-17,0,0,-11,30
Cc1nc(N)sc1-c1csc(Nc2ncccn2)n1,87*,91*,-1,89*,28,-51
Cc1nnc(Sc2c(N)n(C)c(=O)[nH]c2=O)s1,19,100*,-1,-15,5,-2
CCOc1ccccc1CN1CCN(S(=O)(=O)CC)CC1,20,39,2,94*,12,-25
CCN(c1ccc(NC(=O)COC(=O)c2cc3ccccc3oc2=O)cc1)C(C)C,86*,-25,-3,10,5,10
C/C(C/C(C)=C1/SC(=S)NC1=O)=C1\SC(=S)NC1=O,73*,78*,-1,37,-33,41
O=S(=O)(O)c1nc2ccccc2n1Cc1ccccc1,-1,0,4,71*,-18,4
CCCN(CCC)CCOc1cc(C)ccc1C(C)C,41,50,-5,56,1,39
CCn1cc(C(=O)N2CCN(c3ccccn3)CC2)c(=O)c2cc(S(=O)(=O)N(C)C3CCCCC3)ccc21,3,-3,-2,3,11,-2
COc1cccc(C(=O)NC2CC3CCCC(C2)N3CC(=O)Nc2ccccc2)c1 (stereo unspecified),66*,54*,1,83*[fluorescence artefact?],58*,36
O=C(CSCc1ccccn1)Nc1ccccc1,-9,-23,2,-2,-7,-22
O=C(NN1C(=O)c2ccccc2C1=O)c1ccccc1[N+](=O)[O-],-1,5,3,-1,7,6
COCCCN=C1NN=C(c2cc(C)n(-c3ccccc3)c2C)CS1,11,-12,-9,-8,-30,-17
Cc1cccc(NC(=S)N2CCN(c3ccc(F)cc3)CC2)c1,14,-15,0,-9,1,-1
COc1cc(SC)ccc1C(=O)NCc1ccccc1,-8,-37,0,2,77*,9
CCN(CC)C(=O)N1CCN(C)CC1,-34,59*,-1,-1,4,11
COc1ccc(CC(=O)NNC(=O)c2cccnc2)cc1OC,-15,-9,0,-7,2,-20
Cc1ccc(CNC(=O)CCS(=O)(=O)c2cccc3nonc23)cc1,4,93*,-1,-5,-11,-25
CCn1c2ccccc2c2cc(/C=N/NC(=O)c3cc(O)cc(O)c3)ccc21,63*,-13,-2,7,-46,-85
O=C(O)c1cnn2c(-c3ccc(F)cc3)ccnc12,0,0,0,-4,-5,-139
CCOC(=O)CN(C(=O)c1ccccc1[N+](=O)[O-])C(C)(C)C,2,-7,·,3,-4,-1
CN(C)c1ccc(-c2n[nH]c(=S)n2-c2ccccc2)cc1,51*,-36,-3,-2,-9,-97
COc1ccc(CCNS(=O)(=O)c2ccc3c(c2)OCCO3)cc1,-19,-39,0,84*,-11,-1
N#CC1=C(N)NC(SCC(=O)O)=C(C#N)C12CCCC2,14,-27,0,-9,-30,6
O=c1cc(CO)oc(C(Nc2ccccn2)c2ccsc2)c1O (stereo unspecified),48,6,-2,-4,-10,-17
O=C(NCC1CCCO1)c1ccc2c(=O)n(Cc3ccc(Cl)cc3)c(=S)[nH]c2c1 (stereo unspecified),18,-2,-4,-15,-4,-1
